Screens from PubChem BioAssay.
Most compounds without a hit are left out; they make up all but 5% or so of the library.
AHR activator: activates the human aryl hydrocarbon receptor; 2.5% of 320,000 active; activation, % at 5 µM; AHR-responsive luciferase reporter cells, luminescence; in the data active means activation above about 47%
Target sequence (P35869 whole entry, looked up): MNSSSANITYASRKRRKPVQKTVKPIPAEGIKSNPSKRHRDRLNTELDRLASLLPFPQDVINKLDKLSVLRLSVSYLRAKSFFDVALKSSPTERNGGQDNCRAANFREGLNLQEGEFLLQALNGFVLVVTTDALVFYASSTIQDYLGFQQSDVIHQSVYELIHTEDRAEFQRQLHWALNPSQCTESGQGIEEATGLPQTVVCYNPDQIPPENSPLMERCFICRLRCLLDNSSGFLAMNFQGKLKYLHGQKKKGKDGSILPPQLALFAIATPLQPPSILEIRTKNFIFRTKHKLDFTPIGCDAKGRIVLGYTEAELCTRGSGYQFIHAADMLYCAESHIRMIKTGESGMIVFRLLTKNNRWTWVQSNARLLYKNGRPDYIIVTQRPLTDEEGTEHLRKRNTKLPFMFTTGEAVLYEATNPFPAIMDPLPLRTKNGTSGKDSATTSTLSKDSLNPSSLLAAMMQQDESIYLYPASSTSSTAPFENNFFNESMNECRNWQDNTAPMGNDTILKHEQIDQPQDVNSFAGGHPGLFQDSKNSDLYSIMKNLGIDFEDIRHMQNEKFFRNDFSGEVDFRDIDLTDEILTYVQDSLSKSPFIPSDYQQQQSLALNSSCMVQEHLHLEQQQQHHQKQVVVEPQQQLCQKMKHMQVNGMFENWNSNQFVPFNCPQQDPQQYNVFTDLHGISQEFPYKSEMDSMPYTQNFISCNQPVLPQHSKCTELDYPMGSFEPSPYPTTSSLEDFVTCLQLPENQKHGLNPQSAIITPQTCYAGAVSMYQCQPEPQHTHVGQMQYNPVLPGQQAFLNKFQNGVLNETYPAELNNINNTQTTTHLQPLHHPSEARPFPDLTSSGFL
SENP7 block: SENP7 protease inhibition. Q9BQF6. recombinant SENP7, Z-RLRGG-aminoluciferin luminescence, 40 min. inhibition, % at 5 µM. 1.5% of 330,000 active;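 active means inhibition above about 50% at the single test dose, limit read from the data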
SENP8 block-1: inhibitors of human SENP8 protease. Q96LD8. purified SENP8, Z-RLRGG-aminoluciferin cleavage, luminescence. inhibition, % at 10 µM. 1.2% of 330,000 active. AID 2540; in the data active means inhibition above about 50%
SENP8 block-2: inhibitors of human SENP8 protease; recombinant SENP8, Nedd8 substrate fluorescence; inhibition, % at 20 µM; 0.64% of 360,000 active; in the data active means inhibition mostly above about 40%, no sharp cut-off; inactive means mostly below about 27%
SENP6 inh: inhibitors of human SENP6 protease; Q9GZR1; 1.8% of 330,000 active; AID 2599; inhibition, % at 10 µM; Recombinant SENP6 catalytic domain, aminoluciferin luminescence;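 active means inhibition above about 50% at the single tested dose, limit read from the data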
EBI2 block: blocks human EBI2 receptor beta-arrestin signaling | P32249 | EBI2 beta-arrestin recruitment, luminescence, 7a,25-OHC stimulated | inhibition, % at 5 µM | 0.81% of 360,000 active | AID 651636; in the data active means inhibition above about 38%;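 further: enzyme fragment complementation signal reports receptor beta-arrestin coupling in cells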
Numbers stand for hits; 0 = inactive; - = no result given.

SMILES | AHR activator | SENP7 block | SENP8 block-1 | SENP8 block-2 | SENP6 inh | EBI2 block
CCOc1ccc(N=Nc2c(=O)[nH]n3c(C)cc(C)nc23)cc1 | 0 | 0 | 0 | 52.6 | 0 | 0
COCCNC(=S)N/N=C(\C)c1cc2ccccc2o1 | 68 | 0 | 0 | 0 | 0 | 0
COc1cc(/C=N/NC(=O)c2ccc(-c3ccccc3)cc2)cc(OC)c1OC | 0 | 0 | 0 | 0 | 0 | 0
CC(=O)Nc1ccc(S(=O)(=O)NC2(C(F)(F)F)NC(=O)N(CC(C)C)C2=O)cc1 (stereo unspecified) | 58.2 | 0 | 0 | 0 | 0 | 0
COc1cc(OC)cc(-c2cc(N)n(S(=O)(=O)c3cccc4nsnc34)n2)c1 | 55 | 0 | 0 | 0 | 0 | 0
CC(=O)NC(c1ccccc1)c1cc([N+](=O)[O-])c2cccnc2c1O (stereo unspecified) | 0 | 0 | 0 | 52 | 0 | 0
Clc1ccc(N=C2SCCS2)cc1 | 0 | 0 | 0 | 0 | 0 | 0
CC(O)(c1cccc(F)c1)c1nc(-c2ccc(S(C)(=O)=O)cc2)cs1 (stereo unspecified) | - | - | - | 0 | - | 0
COc1cc(/C=N/NC(=O)C(N)=O)ccc1OCC(=O)N1C(C)CCCC1C (stereo unspecified) | 0 | 0 | 0 | 0 | 0 | 0
COc1cc(/C=N/NS(=O)(=O)c2ccc3ccccc3c2)ccc1OCc1ccc(C(=O)O)cc1 | 0 | 0 | 0 | 0 | 0 | 0
CCC(C)Sc1ccc(-c2nc3cnccn3c2NC2CCCCC2)cc1 (stereo unspecified) | 0 | 0 | 0 | 0 | 0 | 0
CCN(CC)CCN(C(=O)c1ccc(CN2CCCCC2)o1)C(C(=O)NC1CCCCC1)c1ccc(F)cc1 (stereo unspecified) | 0 | 0 | 0 | 0 | 0 | 0
Cc1ccc(-c2cc(-c3ccccc3[N+](=O)[O-])[nH]n2)c(O)c1 | 60 | 0 | 0 | 0 | 0 | 0
CC(C)CC(NC(=O)OC(C)(C)C)c1cn([C@@H](Cc2ccc(O)cc2)C(=O)N2CCN(C(=O)OC(C)(C)C)CC2)nn1 (stereo partly specified) | 0 | 0 | 0 | 0 | 0 | 0
CCN1CCN(C2=C(NS(=O)(=O)c3ccccc3)C(=O)c3ccccc3C2=O)CC1 | 0 | 0 | 0 | 58 | 0 | 0
O=C1C(Cl)=C(Nc2ccc3cn[nH]c3c2)C(=O)c2ccccc21 | 70 | - | - | 0 | - | 0
Cn1c(Cn2nnc3ccccc32)nnc1SCC(=O)Nc1nccs1 | 0 | 0 | 0 | 0 | 0 | 0
CC1(C(=O)NS(=O)(=O)c2cccc(Cl)c2)CCN1C(=O)Cc1ccc(Cl)cc1Cl (stereo unspecified) | - | - | - | 0 | - | 0
Cc1ccc(-c2cc(-c3ccc(C)cc3O)[nH]n2)cc1 | 68 | 0 | 0 | 0 | 0 | 0
CCOc1cccc(CNc2ccc(O)cc2)c1OCc1ccc(Cl)cc1Cl | 0 | 0 | 0 | 69 | 0 | 0
CCOC1=NN(c2ccccc2)C(=O)/C1=C\N(C)C | 0 | 0 | 0 | 0 | 0 | 0
COc1ccc(N=C2S/C(=C\c3ccc(N4CCOCC4)o3)C(=O)N2CCc2c[nH]c3ccccc23)cc1 | 0 | 0 | 0 | 0 | 0 | 80.9
O=C(O)c1ccc(-c2ccc(-c3ccccc3)cc2)s1 | 0 | 101 | 97 | 0 | 99 | 0
O=C(Nc1ccccn1)c1csc2c1CCCC2 | 0 | 0 | 0 | 0 | 0 | 0
O=C(NC(=S)NNC(=O)c1ccccc1O)c1ccc([N+](=O)[O-])cc1 | 0 | 0 | 0 | 0 | 77 | 0
SMILES | AHR activator | SENP7 block | SENP8 block-1 | SENP8 block-2 | SENP6 inh | EBI2 block
COc1ccc(NC(=O)Nc2ccc(F)c(Cl)c2)cc1 | 0 | 51.5 | 0 | 0 | 0 | 0
Cc1ccc(O)c(-c2cc(-c3cccc(Br)c3)n[nH]2)c1 | 70 | 0 | 0 | 0 | 0 | 0
C/C(=N\Nc1nc2ccccc2[nH]1)c1ccc(N2CCOCC2)cc1 | 76 | 0 | 0 | 0 | 0 | 0
N#C/C(=N\Nc1ccc(S(=O)(=O)N2CCCCCC2)cc1)C(N)=S | 0 | 0 | 0 | 0 | 0 | 0
COc1ccccc1NC(C)=O | 0 | 0 | 0 | 0 | 0 | 0
CC(=O)Nc1cccc(N/C=C(\C=O)c2nc3ccccc3o2)c1 | 58.8 | 0 | 0 | 0 | 0 | 0
O=C1C2C3C=CC(CC3)C2C(=O)N1/N=C/c1ccc(O)cc1 (stereo unspecified) | 0 | 0 | 0 | 0 | 0 | 0
Cc1ccc(Nc2nc(N)nc(CSCCO)n2)cc1 | 48.3 | 0 | 0 | 0 | 0 | 0
Cc1cc2c(cc1C)C(c1ccccc1OC(C)C)CC(=O)N2 (stereo unspecified) | 52 | 0 | 0 | 0 | 0 | 0
Cc1cccc(NC(=S)NNC(=O)c2ccccc2Br)c1 | 0 | 0 | 0 | 0 | 68 | 0
CCc1nc2c(OCc3ccc(C(F)(F)F)cc3)cccn2c1N(C)C(=O)c1ccc(C)cc1 | - | - | - | 0 | - | 0
CC(C)=CCc1c(O)cc2c(=O)c3ccc(O)cc3oc2c1O | 62 | 0 | 0 | 0 | 0 | 0
COc1cccc(CCNC(=O)C2CCC(=O)N(C3CC3)C2)c1OC (stereo unspecified) | - | 0 | 0 | 0 | 0 | 0
Cc1cc(O)ccc1Nc1nc(-c2cccnc2)cs1 | - | 0 | 0 | 0 | 0 | 0
Cc1ccc(CNC(=O)C2CCCN(c3ncnc4c3nc3n4CCCCC3)C2)cc1 (stereo unspecified) | 0 | 0 | 0 | 0 | 0 | 0
Cc1cc(C)c2cc(C(=O)N3CCc4ccccc4C3)[nH]c2c1 | 55 | 0 | 0 | 0 | 0 | 0
C=CCN=c1scc(-c2ccccc2)n1/N=C/c1ccccn1 | 0 | 0 | 0 | 0 | 0 | 0
c1ccc(-n2nnnc2Oc2ccc(-n3ccnc3)cc2)cc1 | 72 | 0 | 0 | 0 | 0 | 0
CCN(CC(=O)Nc1ccccc1OC)C(=O)c1ccc(N(C)S(=O)(=O)c2ccc(C)cc2)cc1 | 0 | 0 | 0 | 0 | 0 | 0
CN(C)N=Nc1ccc(S(=O)(=O)/N=C(\O)c2ccccc2)cc1 | 0 | 0 | 0 | 0 | 0 | 0
Cc1cc(C(=O)N/N=C/c2cc(Br)ccc2OC(=O)c2ccc(Br)cc2)n[nH]1 | 50 | 0 | 0 | - | 0 | -
CCCCNC(=O)c1ccc(Cc2cn(C)c3ccccc23)nc1 | - | - | - | 0 | - | 0
O=C(Nc1ccc(Nc2ccccc2)cc1)c1ccc(Br)cc1 | 0 | 0 | 0 | 0 | 0 | 0
CCOC(=O)[C@]12CCC=C1N(CCC1=CCCCC1)C(=O)[C@H](CC(=O)NCCCN1CCCC1=O)C2 | - | - | - | 0 | - | 0
Nc1ccc(C#Cc2c(-c3ccsc3)oc3ccc(N4CCOCC4)cc23)cc1 | 70.3 | 0 | 0 | 0 | 0 | 0
SMILES | AHR activator | SENP7 block | SENP8 block-1 | SENP8 block-2 | SENP6 inh | EBI2 block
O=C(Nn1c(-c2ccccc2)nc2ccccc2c1=O)C1CCC1 | 47.2 | 0 | 0 | 0 | 0 | 0
Cc1ccc(-n2[nH]c(C)c(/C=C3/C=Nc4ccccc43)c2=O)cc1C | 60 | 0 | 0 | 0 | 0 | 0
COc1ccc(-c2cc(=O)c3cc(OC)c(OC)cc3[nH]2)cc1 | 62 | 0 | 0 | 0 | 0 | 0
Cc1sc(N/N=C/c2cccs2)nc1-c1ccccc1 | 78 | 0 | 0 | 0 | 0 | 0
CCn1c(/C=C/c2cc[n+](C)cc2)nc2ccccc21 | 0 | 0 | 0 | 0 | 0 | 0
O=C(O)c1cccc(NC(=O)c2ccccc2NC(=O)c2cccs2)c1 | - | - | - | 0 | - | 0
COc1ccc(NC(=O)c2[nH]c(C)c(C(C)=O)c2C)cc1 | 60.8 | 0 | 0 | 0 | 0 | 0
COc1ccc(C(=O)C[n+]2ccc3ccccc3c2C)cc1 | 59 | 0 | 0 | 0 | 0 | 0
O=C(Nc1ccc(Cl)cc1C(F)(F)F)C(Sc1nnc(-c2cccs2)o1)c1ccccc1 (stereo unspecified) | 0 | 0 | 0 | 0 | 0 | 0
CN1CCN(C2=C(NS(=O)(=O)c3ccccc3)C(=O)c3ccccc3C2=O)CC1 | 0 | 0 | 0 | 0 | 0 | 0
COc1ccc(S(=O)(=O)N2CCN(C(=O)NCc3ccc(OC)c(OC)c3)CC2)cc1 | 0 | 0 | 0 | 0 | 0 | 0
COC(=O)Cn1c(=O)c2c(nc3n2CCCN3CCc2ccccc2)n(C)c1=O | 0 | 0 | 0 | 0 | 0 | 0
CCOC(=O)c1[nH]c2cc3c(cc2c1NC(=O)CN1CCC2(CC1)OCCO2)OCO3 | 62 | 0 | 0 | 0 | 0 | 0
